S1P4 agonist – agonists of human S1P4 receptor | S1P4-expressing cell line, agonist reporter assay | O95977 | AID 1509 | 0.35% of 220,000 active | activation, % at 4.98 µM; in the data active means activation above about 11%
EP2 mod – modulators of human EP2 prostaglandin E2 receptor | AID 940 | EP2-expressing cells, cAMP HTRF FRET, PGE2 co-stimulation | P43116 | 0.83% of 260,000 active | induction, % at 25 µM;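 active means compounds whose cAMP rise, as percent of the full-agonist control response, exceeds 60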;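 further: rat C6 glioma line stably carrying human EP2 under a CMV promoter; the protocol text gives 20 µM as final concentration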
Target sequence (P43116 whole entry, looked up): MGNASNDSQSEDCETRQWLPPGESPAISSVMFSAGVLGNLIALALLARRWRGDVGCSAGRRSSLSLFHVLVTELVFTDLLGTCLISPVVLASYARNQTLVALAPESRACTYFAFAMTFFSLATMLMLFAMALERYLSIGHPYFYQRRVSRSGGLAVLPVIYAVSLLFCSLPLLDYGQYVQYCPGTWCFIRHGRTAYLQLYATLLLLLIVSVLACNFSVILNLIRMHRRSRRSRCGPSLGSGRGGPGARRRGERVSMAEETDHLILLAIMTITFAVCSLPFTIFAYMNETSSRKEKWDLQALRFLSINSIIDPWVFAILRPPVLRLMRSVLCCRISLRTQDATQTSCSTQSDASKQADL
S1P3 antagonist – blocks the human S1P3 receptor; AID 485; Q99500; inhibition, % at 4.98 µM; 0.27% of 170,000 active; CHO S1P3 NFAT-BLA reporter, FRET fluorescence, antagonist mode;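 active means inhibition above the plate cutoff, the mean inhibition of test wells on that plate plus 3 SD, cut at about 28% in these data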;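 further: cells challenged with S1P at its EC80 of 0.8 µM; blue over green emission ratio from cleaved BLA substrate after 4 h stimulation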
EP2 antag – inhibitors of human EP2 prostaglandin E2 receptor; C6 glioma cells expressing human EP2, cAMP TR-FRET; cells stimulated with saturating PGE2; inhibition, % at 25 µM; 0.52% of 260,000 active; AID 1422;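 active means percent inhibition above 40 after rounding to a whole number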;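 further: rat C6 glioma host cells with rolipram phosphodiesterase inhibitor present; the protocol text gives 20 µM as final concentration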
S1P4 antagonist – antagonists of human S1P4 receptor | O95977 | S1P4-expressing cells, antagonist mode, reporter read-out | inhibition, % at 4.98 µM | 0.26% of 220,000 active | AID 1510; in the data active means inhibition above about 29%
EP2 confirm – human EP2 receptor cAMP induction, negative in counter-screens | shares compounds with EP2 mod | C6 glioma EP2 cells, cAMP HTRF induction; plus low (about EC15) PGE2 agonist | calls only at 20 µM (by protocol) | 47% of 1,300 active;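 active means cAMP induction above 50% in the main assay while under 30% in all four parallel counter assays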;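 further: rat C6 glioma cells stably expressing human EP2 receptor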
A number is an active result; . = inactive; / = no result shown; + = active, no number. A selection: hits, their analogues and other compounds. The true share with any hit is near 1.9%.

SMILES	S1P4 agonist	EP2 mod	S1P3 antagonist	EP2 antag	S1P4 antagonist	EP2 confirm
Cc1ccccc1CN(C)CC(=O)Nc1ccccc1Oc1ccccc1	.	68	.	.	.	+
CCOC(=O)c1c(NC(=O)c2ccco2)sc2c1CCCCC2	.	79	.	.	.	+
Cc1ccc(-n2cc(-c3ccccc3)c3c(N4CCOCC4)ncnc32)cc1	.	69	.	.	.	.
O=C(N/N=C/c1cccc(F)c1)NC1CCCCC1	.	85	.	.	.	+
O=C(/C(=C/O)N=Nc1ccccc1)c1ccc(Cl)cc1	.	73	.	.	.	+
O=C(NC(=S)Nc1ccccc1O)c1ccc(-c2ccc(Cl)cc2)o1	.	.	/	.	.	/
CCn1c2ccccc2c2cc(Nc3cc(C)nc4ncnn34)ccc21	.	83	.	.	.	+
CO/N=C/C(=N\Nc1ccccc1)C(=O)c1ccccc1	.	84	.	.	.	+
c1ccc(CCc2ccccc2-c2nc(-c3ccccn3)no2)cc1	.	101	.	.	.	+
O=C(NCc1ccccc1)c1ccc(=O)[nH]n1	.	.	/	.	.	/
CCN(CC)C(=O)CSc1nnc(-c2ccoc2C)n1-c1ccc(C)cc1	/	.	/	.	/	/
c1ccc(CCc2ccccc2-c2nc(-c3cccnc3)no2)cc1	.	82	.	.	.	+
C/C(=N\NC(=O)NC1CCCCC1)C1CCCCC1	.	71	.	.	.	.
C(=N\N1CCN(C2c3ccccc3-c3ccccc32)CC1)/c1cccnc1	.	74	/	.	.	.
CC(C)C(=O)c1cn(CC(=O)NCc2cccs2)c2ccccc12	/	.	/	.	/	/
O=C1NC2(CCN(C(=O)c3cc(-c4ccc(F)cc4)on3)CC2)Nc2ccccc21	/	.	/	/	/	/
COc1ccc(-c2cc(OC)c3ccccc3n2)cc1	.	.	.	.	.	/
O=C(COc1ccccc1Cl)NNC(=O)c1ccco1	/	.	/	.	/	/
CC(C)OC(=O)c1c(NC(=O)CCn2nnc3ccccc32)sc2c1CCCC2	.	.	.	.	.	.
O=S(=O)(NCc1ccco1)c1ccc(S(=O)(=O)N2CCCCCC2)cc1	/	.	/	.	/	/
Cc1ccc(C)c2[nH]c(=O)c(C(c3nnnn3CCc3ccccc3)N3CCOCC3)cc12 (centres undefined)	.	.	.	.	.	/
O=C(/C=C/Nc1ccccc1Oc1ccccc1)c1ccco1	.	65	.	.	.	.
c1ccc(-c2ccccc2-c2nc(-c3cccnc3)no2)cc1	.	72	.	.	.	+
COC(=O)CC(=O)CSc1nc(C)cc(C(F)(F)F)c1C#N	/	.	/	.	/	/
CCOC(=O)c1c(C=O)c(C)n(Cc2ccc(C)cc2)c1C	.	86	/	.	.	.
SMILES	S1P4 agonist	EP2 mod	S1P3 antagonist	EP2 antag	S1P4 antagonist	EP2 confirm
CC1CCC/C(=N/Nc2ccc([N+](=O)[O-])cc2[N+](=O)[O-])C1 (centres undefined)	.	.	/	.	.	/
CCc1cc2cc3c(cc2nc1SCC(=O)OC(C)C)OCO3	.	81	.	.	.	+
Cc1ccc(-c2nn(-c3ccccc3)cc2CN(Cc2ccccc2)C(=O)c2ccco2)o1	.	80	/	.	.	+
COC(=O)Cc1[nH]nc2c1C1(C(=O)Nc3ccc(F)cc31)C(C#N)=C(N)O2 (centres undefined)	/	.	/	.	/	/
O=C(CN1CCCCCCC1)Nc1ccc(Cl)cc1Cl	.	66	.	.	.	.
CCC(C)N1CCN(S(=O)(=O)c2ccc(C)cc2)CC1 (centres undefined)	/	.	/	.	/	/
CCc1c(C)nc2ncnn2c1Nc1ccc(Br)cc1	/	.	/	.	/	/
c1ccc(-c2noc(-c3cccc4ccccc34)n2)cc1	.	69	.	.	.	.
CC(C)Sc1nc(N2CCOCC2)c2c(c1C#N)CC(C)(C)N(C)C2	.	.	/	.	.	/
OCCc1ccccc1	/	/	/	.	/	/
Cc1cccc(CCNS(=O)(=O)c2ccc(S(=O)(=O)N3CCCCCC3)cc2)c1	/	.	/	.	/	/
COc1ccc2nc(SCC(=O)Nc3ccc(C)cc3Br)c(C#N)cc2c1	/	.	/	.	/	/
CC(C)(C)NC(=O)CSc1nc2ccccc2n1CC(=O)N1CCCCC1	/	.	/	.	/	/
Cc1ccc(N=N/C(=C\O)C(=O)c2ccc(Cl)cc2)cc1	.	89	.	.	.	+
O=C(Nc1ccc(Cl)cn1)c1c(O)c2ccccc2[nH]c1=O	/	.	/	.	/	/
Cc1cc(C)c2c(n1)sc1c(=O)n(Cc3ccccc3Cl)nnc12	.	67	/	/	.	.
COCCSc1ccccc1C(=O)Nc1nc2ccc(S(C)(=O)=O)cc2s1	/	.	/	.	/	/
Cc1ccc(C2CC(C(F)F)n3ncc(C(=O)NC(C)(C)C)c3N2)cc1 (centres undefined)	/	.	/	.	/	/
C=CCn1c(N2CCC(C(=O)NCCc3ccc(F)cc3)CC2)nc2ccccc21	/	.	/	/	/	/
N#Cc1c(SCC(=O)O)nc2c(c1-c1cccnc1)CCC2	/	.	/	.	/	/
Cc1c(NC(=S)NC(=O)c2ccc(-c3ccc(Cl)cc3)o2)cccc1C(=O)O	.	99	.	.	.	+
Cc1ccc(Cl)cc1NC1=C/C(=N\S(=O)(=O)c2cccs2)c2ccccc2C1=O	.	.	/	.	.	/
Cc1sc(NC(=O)c2cccs2)c(C(=O)OC(C)C)c1C	.	78	/	.	.	+
Cc1ccc(C(=O)Nc2ccccc2C(=O)NCc2ccccc2)cc1	.	67	.	.	.	.
Cc1ccccc1/C=C/c1nc2ccccc2c(=O)n1CCc1ccccc1	.	71	.	.	.	+
SMILES	S1P4 agonist	EP2 mod	S1P3 antagonist	EP2 antag	S1P4 antagonist	EP2 confirm
O=C(NNc1ccc([N+](=O)[O-])cc1[N+](=O)[O-])C1C2CCCCC21 (centres undefined)	.	65	.	.	.	+
CCOC(=O)c1c(NC(=O)c2cccs2)sc2c1CCN(C(=O)OCC)C2	.	.	.	.	.	+
Cc1nc2c(NC(=O)COc3ncnc4ccccc34)cccc2[nH]1	/	.	/	.	/	/
c1ccc(-c2noc(CN3CCN(C(c4ccccc4)c4ccccc4)CC3)n2)cc1	.	.	.	.	.	.
COCC(=O)Nc1sc2c(c1C(=O)OC)C(C(=O)OC)CC2 (centres undefined)	.	.	.	.	.	/
Cc1cccc2cc(C(c3nnnn3Cc3ccc(F)cc3)N3CCCCC3)c(=O)[nH]c12 (centres undefined)	/	.	/	.	/	/
O=C(Nc1ccccc1)/C(=C/c1ccccc1)c1ccccc1	.	78	/	.	.	+
Cc1ccc(Cl)cc1NC(=O)Cn1nc(-c2ccncc2)nc1SCC(=O)NC1CCCC1	/	.	/	.	/	/
O=C(Nc1ccccc1Sc1ccccc1)c1ccc(F)cc1	.	72	.	.	.	+
CN(CC(=O)Nc1ccccc1Oc1ccccc1)Cc1ccccc1F	.	67	.	.	.	+
O=C(Nc1ccc2c(c1)OCO2)c1cccc2c1C(=O)N(C1CCCCC1)C2	.	71	.	.	.	+

Source: PubChem
